In the library only some 2.4% were active in any assay of this set; here they are far more common.
Rango release inh – inhibitors of RanGTP-induced Rango-importin beta complex dissociation; O95149+P62826; Biochemical FRET Rango-importin beta, RanGTP-induced dissociation; Potency, µM (doses to about 46.1 µM); 340,000 compounds, 0.071% hits; calls by dose curve; further: nearly all actives have a fitted effect of over 45% in size
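Quantitative HTS using a FRET biosensor: 0.1 uM Rango, 0.25 uM importin beta, 0.6 uM Ran, 2 mM GTP, 0.2 uM RCC1 final, PBS with DTT, Tween-20 and BSA. Post-read taken 45 min after Ran addition.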
PGK inhibitor – inhibitors of T. brucei phosphoglycerate kinase; Potency, µM (doses to about 57.5 µM), actives largely listed as inhibitors; 380,000 compounds, 0.043% hits; PGK/GAPDH coupled, Kinase-Glo luminescence, 60 min; further: nearly all actives have a fitted effect of over 60% in size
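Luminescent ATP detection (Kinase-Glo Plus) follows a 60-minute room-temperature incubation, with wells lacking PGK as controls. Buffer: 100 mM TEA (pH 7.6), 5 mM MgCl2, 0.01% Tween-20. Coupling enzyme GAPDH (100 nM final) supplies unstable 1,3-BPG in-well.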
Tb PFK inh – blocks T. brucei phosphofructokinase. Potency, µM (highest dose often 57.5 µM), usual class: inhibitors. O15648. 330,000 compounds, 0.17% hits. T. brucei PFK, ADP-Glo luminescence; further: nearly all actives have a fitted effect of over 60% in size
Target sequence (O15648 whole entry, looked up): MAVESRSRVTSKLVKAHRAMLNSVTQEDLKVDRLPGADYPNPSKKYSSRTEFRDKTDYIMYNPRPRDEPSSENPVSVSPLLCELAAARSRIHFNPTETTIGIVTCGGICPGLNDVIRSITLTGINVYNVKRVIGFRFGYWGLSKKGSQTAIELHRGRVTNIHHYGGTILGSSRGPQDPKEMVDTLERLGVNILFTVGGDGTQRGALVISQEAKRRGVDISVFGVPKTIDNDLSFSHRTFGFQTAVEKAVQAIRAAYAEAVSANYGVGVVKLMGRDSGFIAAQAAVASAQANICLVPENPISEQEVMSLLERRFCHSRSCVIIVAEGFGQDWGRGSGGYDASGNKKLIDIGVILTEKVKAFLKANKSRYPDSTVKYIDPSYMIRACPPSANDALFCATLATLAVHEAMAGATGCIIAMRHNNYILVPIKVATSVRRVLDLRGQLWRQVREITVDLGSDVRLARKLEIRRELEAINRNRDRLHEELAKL
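Luminescent ADP detection (ADP-Glo, two-step: ATP depletion then ADP-to-ATP conversion for luciferase) reported PFK activity after 45 min room-temperature reaction of 1.25 nM enzyme with 0.5 mM F6P and 0.1 mM ATP at pH 8.0.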
PKM2 activator – PKM2 (human) enzyme activation. P14618. purified PKM2, Kinase-Glo ATP luminescence, activation; response scale: 0% is enzyme alone, no compound. Potency, µM (top dose mostly 57.5 µM), usual class: activators. 260,000 compounds, 0.34% hits. AID 1631; further: nearly all actives have a fitted effect of over 55% in size
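Purified hPK-M2 (>95%) run at intermediate activity with 0.1 mM ADP and 0.5 mM PEP in 50 mM imidazole pH 7.2, KCl, MgCl2; 1 h room temperature. ATP formed read by Kinase-Glo luminescence; normalized to uninhibited and no-enzyme controls.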
Rango-impB inh – Rango-importin beta binding inhibition; Rango CFP/YFP FRET sensor + importin beta, 45 min; 340,000 compounds, 0.031% hits; AID 540263; Potency, µM (highest dose often 92.2 µM); calls by dose curve; further: nearly all actives have a fitted effect of over 15% in size
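FRET biosensor Rango (snurportin 1 IBB between N-terminal EYFP and C-terminal Cerulean), 50 nM in PBS/1 mM DTT/0.02% Tween-20/0.1% BSA, preincubated 5 min RT with compound; 0.125 microM importin beta added, 45 min RT, CFP/YFP FRET ratio read.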
ELG1 DNA repair – blocks ELG1-dependent DNA repair in HEK293T cells. HEK293T ELG1-luciferase reporter, luminescence, 16 h; DNA damage induced by 5-fluorouridine. Potency, µM (highest dose often 46.1 µM), usual class: inhibitors. 330,000 compounds, 2.3% hits. AID 504467; further: nearly all actives have a fitted effect of over 55% in size
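Quantitative HTS, concentration-response format. 2,000 cells/well co-treated with 5-fluorouridine and compound, 16 hr in 5% CO2 at 37 °C; ONE-Glo luminescence read after 30 min.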
ELG1 FLuc counter – luciferase inhibition in cell-free luciferin readout for ELG1 hits. AID 624247. shares compounds with ELG1 DNA repair. Potency, µM (series often up to 46.1 µM), actives largely listed as inhibitors. 350 compounds, 3% hits. cell-free firefly luciferase luminescence counter-screen, ViewLux
ELG1-Luc inh – inhibits ELG1-dependent DNA repair in HEK293T cells, confirmed; AID 624248; 670 compounds, 68% hits; shares compounds with ELG1 DNA repair; Potency, µM (titrated, usually from 46.1 µM), most hits filed as inhibitors; HEK293T ELG1-luciferase levels, luminescence; cells co-treated with 5-fluorouridine; further: nearly all actives have a fitted effect of over 55% in size
ELG1 MMS Luc – confirmation of human ELG1 repair inhibitors, MMS stimulated; 670 compounds, 53% hits; shares compounds with ELG1 DNA repair; HEK293T luciferase-tagged ELG1 level, MMS stimulated; Potency, µM (doses to about 46.1 µM), actives largely listed as inhibitors; AID 624249; further: nearly all actives have a fitted effect of over 60% in size
ELG1 5FU viab – confirmation of ELG1 repair inhibitors: viability with 5FU | 670 tested, under 10 active | AID 624250 | shares compounds with ELG1 DNA repair | Potency, µM (top dose mostly 46.1 µM), actives largely listed as cytotoxic | cell viability with 5-FU, ELG1-dependent repair;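 further: ELG1-luc HEK293T cells cotreated with 5-fluorouridine at 10 µM final; viability measured 16 h after compound addition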
ELG1 MMS viab – confirmation of ELG1 repair inhibitors: viability with MMS. shares compounds with ELG1 DNA repair. Cell viability with MMS, ELG1-dependent DNA repair. Potency, µM (top dose mostly 46.1 µM), most hits filed as cytotoxic. 670 compounds, 33% hits;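 further: ELG1-luc HEK293T cells co-treated with 10 µM MMS; viability read 16 h after compound addition; nearly all actives have a fitted effect of over 60% in size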
Cell viab unstim – unstimulated viability counter-screen for ELG1 repair hits | cell viability counter-screen, unstimulated, luminescence | Potency, µM (titrated, usually from 45.9 µM), usual class: cytotoxic | shares compounds with ELG1 DNA repair | 900 compounds, 8% hits | AID 624252;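 further: compound exposure lasted 16 hours before reading; nearly all actives have a fitted effect of over 55% in size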
FLuc enzyme – inhibits purified firefly luciferase, counter-screen for ELG1 hits; Potency, µM (titrated, usually from 57.5 µM), actives largely listed as inhibitors; purified firefly luciferase, luminescence counter-screen; 350 compounds, 10% hits; shares compounds with ELG1 DNA repair
A number is an active result; 0 = inactive; ? = inconclusive; - = no result given. Unless noted, the call rests on the fitted dose curve; in most records, active means well fitted curve in the direction sought with a large enough effect; inconclusive means small, poorly fitted or top-dose-only effect, or another doubt; inactive means no such curve, though single readings can be large; an effect the other way counts as inactive or inconclusive.

SMILES | Rango release inh | PGK inhibitor | Tb PFK inh | PKM2 activator | Rango-impB inh | ELG1 DNA repair | ELG1 FLuc counter | ELG1-Luc inh | ELG1 MMS Luc | ELG1 5FU viab | ELG1 MMS viab | Cell viab unstim | FLuc enzyme
O=C(COc1ccccc1[N+](=O)[O-])N1CCN(CCc2ccncc2)CC1 | - | 0 | - | - | - | - | - | - | - | - | - | - | -
COc1ccccc1CNCCc1cccc(Cl)c1 | - | 0 | - | - | - | - | - | - | - | - | - | - | -
O=P(Nc1cccnc1)(Oc1ccccc1)Oc1ccccc1 | 0 | 0 | 0 | 0 | ? | 0 | - | - | - | - | - | - | -
CC1OC(O[C@@H]2C(O)CC(O[C@@H]3C(O)C[C@@H](OC4CC[C@]5(C)[C@H](CC[C@H]6[C@@H]5CC[C@]5(C)C(C7=CC(=O)OC7)C(O)C[C@@]65O)C4)OC3C)OC2C)CC(O)C1O (stereo partly drawn) | - | - | - | - | - | - | - | 0.56µM | 0.315µM | ? | 0.499µM | 0.199µM | -
CCCCN=C[C@]12CCC(O)CC1(O)CCC1[C@@H]2CC[C@]2(C)[C@H](C3C=CC(=O)O3)CCC12O (stereo partly drawn) | 0 | 0 | 0 | - | 0 | 1.03µM | ? | 1.58µM | 0.889µM | ? | 1.99µM | 0.629µM | 0
CC1C(OC(=O)CCC(=O)NC(C)(C)CO)O[C@H]2OC3(C)CC[C@H]4[C@H](C)CCC1C24OO3 (stereo partly drawn) | 0 | 0 | 0 | - | 0 | 1.16µM | - | ? | ? | 0 | ? | ? | -
COc1cc2c(cc1OC)[C@@H]1C(=O)c3ccc4c(c3OC1CO2)CC(C(C)C)O4 (stereo partly drawn) | - | - | - | - | - | - | ? | 25µM | 0.0445µM | 0 | 0.0397µM | ? | 0
Cc1cccc(Cn2cccc(C(=O)Nc3cc(C)on3)c2=O)c1 | - | 0 | - | - | - | - | - | - | - | - | - | - | -
COC[C@H]([C@@H](O)[C@@H](O)C(=O)NCC[C@@H](C)c1nc(/C=C/C[C@H]2OC3(C[C@H](O)[C@H]2C)OC([C@@H](C[C@@H](O)[C@@H](C)[C@@H](O)[C@@H](C)/C=C(C)/C(C)=C/C=C/C(C)=C\C#N)OC)[C@@H](OP(=O)(O)O)C3(C)C)co1)N(C)C (stereo partly drawn) | - | - | - | - | - | - | 0.5µM | 0.141µM | 0.0889µM | 1.77µM | 0.0792µM | 0.158µM | 0
C[C@@H]1O[C@H](O[C@H]2C[C@@H](O)[C@@]3(CO)[C@H]4[C@@H](O)C[C@]5(C)[C@@H](C6=CC(=O)OC6)CC[C@]5(O)[C@H]4CC[C@]3(O)C2)[C@@H](O)[C@H](O)[C@@H]1O | - | - | - | - | - | - | ? | 0.239µM | 0.151µM | ? | 0.378µM | 0.095µM | 0
O=C(CCl)c1ccc(O)c(O)c1 | - | - | - | - | - | - | - | - | - | - | - | 0 | -
O=c1[nH]c(=O)n(Cc2ccc(F)cc2)c(O)c1C=NCCCO | 0 | 0 | 0 | 0 | ? | 0 | - | - | - | - | - | - | -
COc1ccc(C[C@H]2NC[C@H](O)[C@H]2OC(C)=O)cc1 | 0 | 0 | - | - | 0 | - | 0.0126µM | 0.0561µM | 0.025µM | 0 | 0.05µM | 0.0112µM | 0
Cc1ccccc1N | 0 | 0 | 0 | - | 0 | 0 | - | - | - | - | - | - | -
O=c1c2ccccc2nc(/C=C\c2cccc(Br)c2)n1-c1ccc(O)cc1 | - | 0 | - | - | - | - | - | - | - | - | - | - | -
O=c1[nH]c(=O)n(Cc2ccc(F)cc2)c(O)c1/C=N/Nc1ccccc1 | 0 | 0 | 0 | 0 | 0 | 1.83µM | - | 0 | 0 | 0 | 0 | ? | -
Cc1ccc(C(=O)Nc2ccccc2)cc1S(=O)(=O)N1CCCC1 | - | 0 | - | - | - | - | - | - | - | - | - | - | -
CCOc1cccc(=NC2CCCCC2)c2c(C)n(C)c(C)c12 | 0 | 0 | 0 | 0 | 0 | 4.61µM | - | ? | 7.91µM | ? | 7.91µM | ? | -
C/C(O)=C(\C#N)C(=O)Nc1cc(Br)ccc1Br | 0 | 0 | 0 | - | 0 | 0 | - | - | - | - | - | - | -

Assay outcomes: PubChem, National Center for Advancing Translational Sciences (NCATS)
